TDP1 cell noCPT = qHTS for Inhibitors of human tyrosyl-DNA phosphodiesterase 1 (TDP1): qHTS in cells in absence of CPT; DT40 Tdp1-/- hTDP1 cells, no CPT, ATP luminescence, 48 h; Potency, µM (highest dose often 46.2 µM), inactives show at the top dose activity change, negative = growth inhibition, most hits filed as inhibitors; 15% of 420,000 active; further: potency means the concentration at half of the fitted maximal effect; on the % scale 0 is the no-effect control and ±100 the full control effect; nearly all actives have a fitted effect of over 55% in size
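Growth of hTDP1-complemented DT40 Tdp1-knockout cells is measured by ATP luminescence after at least 48 hr compound exposure at 37 °C, with DMSO substituting for the 20 nM CPT used in the parallel screen.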
DT40 TDP1 CPT = qHTS for Inhibitors of human tyrosyl-DNA phosphodiesterase 1 (TDP1): qHTS in cells in presence of CPT; chicken DT40 Tdp1-/-;hTDP1 cells + 20 nM CPT, ATP luminescence, 48 h; Potency, µM (doses to about 46.2 µM), inactives show at the top dose activity change, negative = growth inhibition, usual class: inhibitors; 12% of 420,000 active; AID 686979, 2013; further: potency means the concentration at half of the fitted maximal effect; on the % scale 0 is the no-effect control and ±100 the full control effect; nearly all actives have a fitted effect of over 55% in size
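Chicken DT40 Tdp1-/- cells stably complemented with human TDP1 were seeded at 400 cells/well in medium containing 20 nM camptothecin, exposed to pin-transferred compounds, and grown at 37 °C for at least 48 hr. Viability was read as ATP luminescence.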
ASM inhibitor = Inhibitors of Secretory Acid Sphingomyelinase (S-ASM): qHTS. Sphingomyelin phosphodiesterase (Homo sapiens), P17405. placental ASM, HMU-PC fluorogenic substrate, 60 min. Potency, µM (series often up to 57.5 µM), for inactives: top-dose activity change, negative = inhibition, most hits filed as inhibitors. 0.006% of 340,000 active; further: potency means the concentration at half of the fitted maximal effect
Target sequence (P17405 47-631 limits assumed): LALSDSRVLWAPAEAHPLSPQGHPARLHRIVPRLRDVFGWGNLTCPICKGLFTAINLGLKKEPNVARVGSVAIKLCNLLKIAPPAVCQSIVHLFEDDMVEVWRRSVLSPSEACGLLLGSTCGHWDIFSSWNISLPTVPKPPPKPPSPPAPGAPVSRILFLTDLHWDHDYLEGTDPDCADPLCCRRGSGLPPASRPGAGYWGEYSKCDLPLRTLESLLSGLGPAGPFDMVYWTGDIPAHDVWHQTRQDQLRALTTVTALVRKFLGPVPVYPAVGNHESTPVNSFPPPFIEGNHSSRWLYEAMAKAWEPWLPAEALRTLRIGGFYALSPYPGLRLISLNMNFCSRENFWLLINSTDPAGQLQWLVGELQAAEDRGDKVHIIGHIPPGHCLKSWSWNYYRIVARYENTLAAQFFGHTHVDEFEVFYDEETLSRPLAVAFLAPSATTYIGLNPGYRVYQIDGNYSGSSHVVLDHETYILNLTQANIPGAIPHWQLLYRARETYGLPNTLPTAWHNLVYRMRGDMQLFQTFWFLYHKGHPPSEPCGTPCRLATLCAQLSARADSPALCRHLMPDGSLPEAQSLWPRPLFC
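Steps: dispense placental human ASM, pin compound, wait 10 min at room temperature, add HMU-PC0 substrate at 9 uM final, incubate 60 min at 37 °C, add stop solution raising pH to 10, read fluorescence.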
TGFb inhibitor = qHTS for Inhibitors of TGF-b | AID 588855, 2011 | Potency, µM (highest dose often 46.1 µM), without a hit: at the top dose activity, negative = inhibition, actives largely listed as inhibitors | HepG2 CAGA-GFP TGF-b/SMAD3 reporter, GFP fluorescence, 18 h; TGF-beta stimulated, 500 pg/mL final | 1.2% of 410,000 active; further: potency means the concentration at half of the fitted maximal effect; on the % scale 0 is the no-effect control and ±100 the full control effect; nearly all actives have a fitted effect of over 65% in size
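Smad-responsive CAGA-GFP expression was quantified in HEPG2 cells exposed to compounds and 500 pg/mL final TGF-beta for 18 h at 37 degrees C; unstimulated wells defined full inhibition.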
IL-1B inflam inh = qHTS for Inhibitors of Inflammasome Signaling: IL-1-beta AlphaLISA Primary Screen; activity change, % at 57.5 µM; 4.7% of 360,000 active; THP-1 LPS/ATP IL-1B secretion, AlphaLISA, 16 h; active compounds read low; in the data active means activity change below about -50%; inconclusive means mostly about -30% to -49%; further: on the % scale 0 is the no-effect control and ±100 the full control effect
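THP-1 cells pretreated 1 hr with compounds (up to 57.5 uM final), then stimulated with LPS (250 ng/mL final) plus ATP (1.25 mM final); secreted IL-1B measured by AlphaLISA after 16 hr, decreased signal indicating inhibition.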
HepG2 viability = qHTS for Inhibitors of TGF-b: Cytotox Counterscreen. HepG2 CAGA-GFP viability, ATP luminescence, 18 h. Potency, µM (titrated, usually from 46.1 µM), inactives show at the top dose activity change, negative = cytotoxicity, usual class: cytotoxic. 0.76% of 410,000 active; further: potency means the concentration at half of the fitted maximal effect
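HepG2 CAGA-GFP cells (1000/well, DMEM with 1% FBS) received compound, then TGF-beta at 500 pg/mL final, and were incubated 18 hours at 37 degrees C. Viability was read by CellTiter-Glo luminescence. Media-only wells were set as complete cell-killing and DMSO as no toxicity.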
* hit, by the source's call. In the library only some 19% were active in any assay of this set; here they are far more common. Unless noted, the call rests on the fitted dose curve; in most records, active means well fitted curve in the direction sought with a large enough effect; inconclusive means small, poorly fitted or top-dose-only effect, or another doubt; inactive means no such curve, though single readings can be large; an effect the other way counts as inactive or inconclusive.

What do the screens show for `CCCCCCSc1nnc(-c2cnn(-c3ccccc3)c2-n2cccc2)n1C`?
TDP1 cell noCPT: 21µM*; DT40 TDP1 CPT: inconclusive; ASM inhibitor: -3%; TGFb inhibitor: inconclusive; IL-1B inflam inh: -16; HepG2 viability: -100%

What do the screens show for `CCCS(=O)(=O)NC(=O)C1(C)CCN(C(=O)c2cc(OC)c(OC)c(OC)c2)C1` (stereo not given)?
TDP1 cell noCPT: 5%; DT40 TDP1 CPT: 6%; TGFb inhibitor: inconclusive; IL-1B inflam inh: -14; HepG2 viability: -10%

How did COc1ccc(/C=C2\C(=O)NC(=S)N2C(=O)c2ccc(F)cc2)cc1 do in these assays?
TDP1 cell noCPT: 18µM*; DT40 TDP1 CPT: 23µM*; TGFb inhibitor: 113%; IL-1B inflam inh: 12; HepG2 viability: -18%

Results for COc1cc(O)ccc1/C=N/NC(=O)c1ccc([N+](=O)[O-])cc1 ?
TDP1 cell noCPT: inconclusive; DT40 TDP1 CPT: 6%; ASM inhibitor: -1%; TGFb inhibitor: -2%; IL-1B inflam inh: 19; HepG2 viability: -2%

Results for COc1ccccc1N1CCN(CCCn2c(=S)[nH]c3ccccc3c2=O)CC1 ?
TDP1 cell noCPT: 9.2µM*; DT40 TDP1 CPT: 13µM*; ASM inhibitor: -1%; TGFb inhibitor: 0%; IL-1B inflam inh: -21; HepG2 viability: -11%

What do the screens show for `COCCCn1c(SCC(=O)Nc2ccccc2F)nnc1-c1ccoc1C`?
TDP1 cell noCPT: 7%; DT40 TDP1 CPT: 11%; ASM inhibitor: -4%; TGFb inhibitor: 0%; IL-1B inflam inh: -6; HepG2 viability: -16%

What do the screens show for `Cc1ccc(C(CC(=O)Nc2ccc(C)cc2C)N2Cc3ccccc3C2=O)cc1` (stereo not given)?
TDP1 cell noCPT: 18µM*; DT40 TDP1 CPT: 16µM*; TGFb inhibitor: inconclusive; HepG2 viability: -2%

How did CCOc1ccc(C(=O)Nc2nnc(SCc3cc(=O)n4ccccc4n3)s2)cc1 do in these assays?
TDP1 cell noCPT: -4%; DT40 TDP1 CPT: 2%; TGFb inhibitor: -16%; HepG2 viability: 3%

Results for CC1CCN(C(=O)c2cc(-c3ccc(Br)cc3)on2)CC1 ?
TDP1 cell noCPT: -17%; DT40 TDP1 CPT: -20%; TGFb inhibitor: 11%; HepG2 viability: -3%

What do the screens show for `CCOc1ccc(C(=O)NC(=S)Nc2ccc(NC(=O)CC)cc2)cc1[N+](=O)[O-]`?
TDP1 cell noCPT: -22%; DT40 TDP1 CPT: -14%; ASM inhibitor: -5%; TGFb inhibitor: -18%; IL-1B inflam inh: 0; HepG2 viability: -5%

What do the screens show for `CCc1nn(CC(=O)N2CCN(c3cccc(Cl)c3)CC2)c(=O)c2cc3sccc3n12`?
TDP1 cell noCPT: -6%; DT40 TDP1 CPT: -4%; TGFb inhibitor: -3%; HepG2 viability: 0%

How did CCOc1ccc(NC(=O)CN(C)C(=O)C2CC(=O)N(Cc3ccco3)C2)cc1OCC (stereo not given) do in these assays?
TDP1 cell noCPT: -2%; DT40 TDP1 CPT: -28%; ASM inhibitor: 3%; TGFb inhibitor: 14%; IL-1B inflam inh: 4; HepG2 viability: -5%

Results for CCOC(=O)N1CCN(C(=O)CCSc2ccc(C)cc2)CC1 ?
TDP1 cell noCPT: 23µM*; DT40 TDP1 CPT: 23µM*; ASM inhibitor: 2%; TGFb inhibitor: 55%; IL-1B inflam inh: -5; HepG2 viability: 13%

What do the screens show for `COc1ccccc1CCn1c(=O)c(-c2cc(F)cc(F)c2)nc2cncnc21`?
TDP1 cell noCPT: -4%; DT40 TDP1 CPT: -9%

Results for Cc1c([C@@H]2C[C@H]3CN(Cc4cccc(Cl)c4)C(=O)[C@]34CCCN24)cnn1C ?
TDP1 cell noCPT: inconclusive; DT40 TDP1 CPT: inconclusive; ASM inhibitor: 1%; TGFb inhibitor: -6%; IL-1B inflam inh: -26; HepG2 viability: 2%

Results for Cc1ccc(S(=O)(=O)Cc2ccc(C(=O)N3CCN(c4ccccn4)CC3)o2)cc1 ?
TDP1 cell noCPT: inconclusive; DT40 TDP1 CPT: 12µM*; ASM inhibitor: -3%; TGFb inhibitor: -16%; IL-1B inflam inh: -1; HepG2 viability: -28%

Results for CCc1nc2ccc(C(=O)N3CCN(C(=O)c4ccco4)CC3)cn2c1N(CC)CCOC ?
TDP1 cell noCPT: -11%; DT40 TDP1 CPT: -5%; TGFb inhibitor: 0%; IL-1B inflam inh: 0; HepG2 viability: -7%

How did COc1ccc(C2c3c(ncn(CCN4CCOCC4)c3=N)Oc3ccc4ccccc4c32)cc1OC (stereo not given) do in these assays?
TDP1 cell noCPT: inconclusive; DT40 TDP1 CPT: inconclusive; ASM inhibitor: -11%; TGFb inhibitor: inconclusive; IL-1B inflam inh: -87*; HepG2 viability: 14µM*

How did Cc1cccc(N2CCN(C(=O)c3cc4n(n3)C(C(F)(F)F)CC(c3ccco3)N4)CC2)c1C (stereo not given) do in these assays?
TDP1 cell noCPT: 15µM*; DT40 TDP1 CPT: 21µM*; ASM inhibitor: -15%; TGFb inhibitor: inconclusive; IL-1B inflam inh: -55*; HepG2 viability: -74%

How did O=C(Nc1ccccc1)N1CCc2scc[n+]2-c2ccccc21 do in these assays?
TDP1 cell noCPT: 12µM*; DT40 TDP1 CPT: 5.8µM*; ASM inhibitor: -2%; TGFb inhibitor: 18%; IL-1B inflam inh: inconclusive; HepG2 viability: 12%

How did COc1ccc(NC(=O)CN2C(=O)C(c3ccccc3)=NC23CCCCCC3)cc1 do in these assays?
TDP1 cell noCPT: inconclusive; DT40 TDP1 CPT: inconclusive; ASM inhibitor: -10%; TGFb inhibitor: 5%; IL-1B inflam inh: -56*; HepG2 viability: -2%

Results for O=C1C=C(c2ccc3c(c2)OCO3)C[C@@H](c2ccc3c(c2)OCO3)C1 ?
TDP1 cell noCPT: -23%; DT40 TDP1 CPT: -9%; ASM inhibitor: -1%; TGFb inhibitor: -1%; IL-1B inflam inh: 11; HepG2 viability: -2%

What do the screens show for `CC(=O)NCC1CCCN(C(=O)c2ccc(OC3CCN(Cc4ccccn4)CC3)cc2)C1` (stereo not given)?
TDP1 cell noCPT: 18%; DT40 TDP1 CPT: -7%; ASM inhibitor: 0%; TGFb inhibitor: -26%; IL-1B inflam inh: 28; HepG2 viability: 2%

Results for CCOC(=O)c1c(NC(=O)c2nc(SCC)ncc2Cl)sc(C(C)=O)c1C ?
TDP1 cell noCPT: -1%; DT40 TDP1 CPT: 1%; TGFb inhibitor: -4%; HepG2 viability: -30%
